697 NFkB inh: inhibitors of PMA/ionomycin-induced NF-kB reporter, 697 cells, primary screen, B-cell NF-kB inhibitor project, cell-based, luminescence, uHTS; inhibition, % at 4 µM; hit rate 0.33% among 330,000; 697 B-cell NF-kB luciferase reporter, 16 h; in the data active means inhibition above about 35%
GalR3 antagonist: GalR3 antagonists in HEK293 cells, primary screen, cell-based, fluorescence readout; hit rate 0.44% among 360,000; inhibition, % at 3 µM; AID 651719, 2012; Galanin receptor type 3 (Homo sapiens), O60755; HEK293 GalR3-CNG cAMP membrane potential fluorescence; galR3 body fused to GalR1 C-terminus;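 active means inhibition above the screen-wide average plus 3 SD, cut at about 13% in these data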;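 further: forskolin and galanin both at EC90 stimulate the cells; cAMP rise reported by CNG channel membrane potential dye signal; 0% = forskolin plus galanin with DMSO and 100% = forskolin alone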
Target sequence (O60755 1-299 limits assumed): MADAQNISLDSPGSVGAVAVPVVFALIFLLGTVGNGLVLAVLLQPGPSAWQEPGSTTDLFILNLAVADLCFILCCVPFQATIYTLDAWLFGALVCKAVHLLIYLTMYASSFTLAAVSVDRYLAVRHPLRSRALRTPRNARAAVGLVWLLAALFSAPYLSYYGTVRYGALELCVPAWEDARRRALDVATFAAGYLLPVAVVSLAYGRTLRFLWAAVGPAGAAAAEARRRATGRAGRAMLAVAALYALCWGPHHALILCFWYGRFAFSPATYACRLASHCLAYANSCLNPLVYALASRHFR
Gli-Sufu block: Gli-Sufu pathway antagonists, primary screen, luciferase luminescence, Sufu-KO-LIGHT cells, uHTS | Sufu-KO-LIGHT fibroblasts, Gli luciferase reporter luminescence | inhibition, % at 5 µM | hit rate 0.74% among 340,000;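 active means inhibition above about 55%, limit read from the data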;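 further: 0% = DMSO-treated cells and 100% = wells with medium but no cells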
Jurkat NFkB inh: inhibitors of induced NF-kB luciferase reporter, primary screen, TCR NF-kB activation inhibitor project, cell-based, luminescence, uHTS | Jurkat, PMA/ionomycin-induced NF-kB luciferase reporter | inhibition, % at 4 µM | hit rate 0.53% among 330,000; in the data active means inhibition above about 50%
NR2F2 inh: NR2F2 transcriptional activity inhibitors, primary screen, cell-based, luciferase reporter, HEK293T, luminescence; inhibition, % at 8.6 µM; hit rate 0.7% among 370,000; AID 686940, 2013; COUP transcription factor 2 (Homo sapiens), P24468; HEK293T NGFI-A luciferase reporter;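 active means inhibition above a per-plate cutoff, mean inhibition of test wells between control levels plus 3 SD, cut at about 38% in these data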;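 further: cells cotransfected with COUP-TFII expression vector driving the NGFI-A reporter; 0% = median of COUP-TF2 test wells and 100% = reporter-only cells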
Gli antag conf: Gli-SUFU pathway antagonists, confirmation, single concentration, luciferase luminescence, Sufu-KO-LIGHT cells | inhibition, % at 5 µM | Gli luciferase reporter | hit rate 40% among 2,500 | shares compounds with Gli-Sufu block;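 active means mean inhibition at 5 µM reaching about 45%, limit read from the data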;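 further: plate controls were DMSO-treated cells for no effect and wells lacking cells for full effect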
Gli cytotox: cytotoxicity in Sufu-KO-LIGHT cells, confirmation, cytotoxicity control for Gli-SUFU antagonist project, cell-based, ATP luminescence, single concentration. hit rate 32% among 2,500. cytotoxicity, % at 5 µM. shares compounds with Gli-Sufu block;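 active means mean cytotoxicity at 5 µM above about 25%, limit read from the data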;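 further: cells exposed to compound overnight for roughly 16 to 18 hours; plate controls were DMSO wells with cells for no effect and medium without cells for full effect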
Wnt3a cs: Wnt3a reporter signal inhibition, confirmation, counter-screen for Gli-SUFU antagonist project, Wnt-LIGHT cells, luminescence, single concentration; shares compounds with Gli-Sufu block; hit rate 20% among 2,500; inhibition, % at 6.25 µM; Wnt3a-driven luciferase reporter; AID 651995, 2013;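 active means mean inhibition above about 25%, limit read from the data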
GalR3 antag conf: GalR3 antagonist hit confirmation, cell-based, fluorescence, triplicate. inhibition, % at 3 µM. HEK293 GalR3 CNG cAMP biosensor, membrane potential fluorescence; galR3 fused to GalR1 carboxy tail; challenged with forskolin and galanin at EC90. hit rate 59% among 1,600. shares compounds with GalR3 antagonist;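 active means inhibition above the primary screen's cutoff, the mean inhibition of all screened compounds plus 3 SD, cut at about 13% in these data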;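 further: 0% = forskolin plus galanin and 100% = forskolin alone with DMSO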
CNG parental: nonspecific cAMP agonists in parental HEK-CNG cells, counter-screen for GalR3 antagonist project, cell-based, fluorescence, high throughput. shares compounds with GalR3 antagonist. HEK293-CNG parental cells, cAMP membrane potential fluorescence; normalised: DMSO wells 0%, forskolin wells 100%. activation, % at 3 µM. hit rate 10% among 1,600; in the data active means activation above about 1.3%
VP16 Luc counter: Gal4-VP16 luciferase reporter inhibitors, counter-screen for COUP-TFII antagonist project, cell-based, luminescence, HEK293. shares compounds with NR2F2 inh. inhibition, % at 8.5 µM. hit rate 25% among 2,500. AID 687007, 2013; in the data active means inhibition above about 13%
COUP-TFII conf: NR2F2 transcriptional activity inhibitors, confirmation, cell-based, luciferase reporter, HEK293, triplicate. shares compounds with NR2F2 inh. HEK293 NGFI-A luciferase reporter, luminescence. inhibition, % at 8.5 µM. hit rate 45% among 2,500. AID 687008, 2013;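 active means mean inhibition over three repeats above a set limit taken from the earlier primary screen, cut at about 38% in these data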;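 further: 100% = cells given the luciferase reporter alone without the COUP-TF2 vector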
* marks the source's active call; other numbers are inactive results; . = no result shown. In the library only some 2% were active in any assay of this set; here they are far more common.

SMILES	697 NFkB inh	GalR3 antagonist	Gli-Sufu block	Jurkat NFkB inh	NR2F2 inh	Gli antag conf	Gli cytotox	Wnt3a cs	GalR3 antag conf	CNG parental	VP16 Luc counter	COUP-TFII conf
CCNCC(O)c1cccc(O)c1 (stereo not given)	13.4	53.7*	-6.3	-3.0	-41.9	.	.	.	67.5*	0.6	.	.
Cc1ccc(OC(=O)N(C)C[C@H]2OCc3cnnn3CCCC(=O)N([C@H](C)CO)C[C@H]2C)cc1	.	-6.5	.	.	-1.3	.	.	.	.	.	.	.
COc1cc2c(cc1C=O)OCO2	-1.0	-0.8	1.8	3.7	12.4	.	.	.	.	.	.	.
O=C(c1ccc(C(F)(F)F)cc1)C1CCCN(Cc2ccncc2)C1 (stereo not given)	-16.2	4.1	55.8*	16.0	45.5*	38.1	21.4	-5.0	.	.	6.8	18.1
O=C(O)c1cc2ccccc2n1C1CCN(Cc2ccccc2)CC1	.	.	.	.	-14.7	.	.	.	.	.	.	.
CC[C@H](C(N)=O)N1CCCC1=O	.	.	.	.	-13.9	.	.	.	.	.	.	.
COc1ccc(-n2c(O)c(C=NCc3ccc4c(c3)OCO4)c(=O)[nH]c2=O)cc1	5.4	13.8*	-6.1	10.4	-0.1	.	.	.	-0.3	0.3	.	.
C[C@H]1CNCCN1c1ccc(N2CC[C@@H](O)C2)c(C#N)c1	.	-6.9	.	.	-20.6	.	.	.	.	.	.	.
CC(=O)c1cn(Cc2ccccc2F)c2ccccc12	10.8	-10.6	59.4*	38.3	54.0*	48.7*	36.5*	19.0	.	.	10.5	47.9*
COc1cc2c(cc1OC)C1C(=O)c3ccc4c(c3OC1CO2)CC(C(C)C)O4 (stereo not given)	.	95.5*	85.2*	.	72.9*	89.3*	46.9*	37.3*	108.0*	0.1	-0.7	68.9*
CC(C)C(CN1CCC(C)(c2cccc(O)c2)[C@@H](C)C1)NC(=O)C1Cc2ccc(O)cc2CN1 (stereo not given in full)	.	0.0	.	.	-11.8	.	.	.	.	.	.	.
Oc1ccc(C2=CCNCC2)cc1O	5.9	73.5*	0.8	-9.3	-28.9	.	.	.	86.5*	-0.1	.	.
CC[C@@H](O)C[C@H]1CCC[C@@]2(C[C@@H]3OC(=O)/C=C/[C@@](C)(O)[C@@H](O)[C@H](C)[C@@H](O)[C@H](OC4CCC(N(C)C)C(C)O4)[C@@H](O)[C@](C)(O)CCCCC/C=C/[C@@H]4CC(C)(C)O[C@@]4(O)C[C@H](O2)[C@H]3C)O1 (stereo not given in full)	.	6.9	88.8*	.	79.5*	89.0*	20.4	22.4	.	.	3.0	73.1*
Cc1cc(-c2ccccc2)cc(-c2ccccc2)[n+]1CCc1ccccc1	32.6	-5.0	91.7*	42.5	37.9*	91.9*	47.5*	73.0*	.	.	15.4*	25.9
